Screens (PubChem BioAssay)
Most compounds without a hit are left out; they make up all but 2% or so of the library.
PrP UTR inh: inhibition of PrP 5' UTR reporter expression. AID 488862. cell-based PrP 5' UTR mRNA reporter, plate reader. 0.35% of 340,000 active. inhibition, % (concentration not given with the values); in the data active = inhibition above about 52%; note: 0 = median of the neutral control wells
Yp Topo-I inh: blocks Yersinia pestis topoisomerase I activity | Y. pestis Topo-I cleavage product accumulation, plate reader | activity, % at 10 µM | 0.064% of 360,000 active; in the data active = activity above about 50%, passing the limit was not always enough
CCHF vOTU inh-1: CCHFV vOTU protease inhibition; Pep-AMC fluorescence; inhibition, % at 11.5 µM; 0.55% of 370,000 active; AID 651958; note: 0% = vehicle wells with enzyme and 100% = no enzyme wells
PfHsp40 rescue: restores yeast growth despite PfHsp40 toxicity | S. cerevisiae expressing PfHsp40, growth rescue, ATP luminescence | growth rescue, % at 12.5 µM | 0.68% of 340,000 active; in the data active = growth rescue above about 28%, passing the limit was not always enough;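 note: yeast W303a lacking pdr1 and pdr3 grown in galactose medium; growth measured after three days at 30 °C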
PrPC surface inh: cell surface PrPC inhibition, primary TR-FRET screen. P04156. TR-FRET read-out. inhibition, % at 13.8 µM. 0.43% of 370,000 active; in the data active = inhibition above about 24%; note: 0% = median of the test wells and 100% = reference compound wells
BJeLR lethal: kills HRASV12-expressing BJeLR cells; inhibition, % (test concentration not listed); 0.17% of 300,000 active; BJeLR (HRASV12) viability, CellTiter-Glo ATP luminescence, 48 h; in the data active = inhibition above about 50%
CCHF vOTU inh-2: confirmation of CCHF virus vOTU protease inhibitors; inhibition, % at 11.5 µM; Recombinant CCHFV vOTU, Pep-AMC fluorescence; shares compounds with CCHF vOTU inh-1; 17% of 1,900 active
* marks the source's active call; other numbers are inactive results; nt = not tested or not shown. Cut-off read from the data, not from the text of the source, unless noted: active = inhibition above about 30%; inactive = the rest.

SMILES	PrP UTR inh	Yp Topo-I inh	CCHF vOTU inh-1	PfHsp40 rescue	PrPC surface inh	BJeLR lethal	CCHF vOTU inh-2
Cc1cc(C(=O)N/N=C2\CC(=O)c3ccccc32)c(C)n1-c1ccccc1	-26	1	30*	-1	0	3	-5
Nc1nc(Nc2ccccc2)n[nH]1	-4	1	32*	2	5	-6	-22
Cc1ccc(C)c(/C(O)=C2\C(=O)C(=O)N(CCCN3CCOCC3)C2c2cccnc2)c1 (stereo not given)	9	-2	46*	0	-3	-9	-16
O=C1Nc2ccccc2Nc2ccc([N+](=O)[O-])cc21	-4	-14	38*	-2	-38	3	27
O=C(Nc1cccc(C(F)(F)F)c1)c1cccnc1	-10	-1	nt	0	nt	nt	nt
CCCNC(=O)c1ccc2c(=O)c(O)c(-c3ccc(C)cc3)[nH]c2c1	30	4	-10	-1	-4	8	nt
COc1ccc(CNC(=O)O[C@H]2CC[C@@]34CCCN3C(=O)CCC[C@H]4[C@H]2C)cc1OC	nt	nt	nt	nt	-3	nt	nt
O=C(NCc1ccncc1)C1Cc2c(-c3ccccc3Oc3ccccc3)ccnc2O1 (stereo not given)	nt	41	32*	nt	10	nt	-14
COc1ccccc1NC(=O)OC1CC2CC1[C@H]1CCCCN1[C@H]2C (stereo not given in full)	nt	nt	-3	nt	-10	nt	nt
Cc1ccc(S(=O)(=O)N2CCCC2C(=O)N2CCc3ccccc3C2)cc1 (stereo not given)	nt	nt	0	nt	13	nt	nt
CCCCCCCCN1C(=O)[C@@H](CC(=O)NCc2cccc(C(F)(F)F)c2)C[C@@]2(C(=O)OC)C1=C[C@H](COCc1ccccc1)O[C@@H]2C	nt	nt	32*	nt	4	nt	23
Cc1c(C=O)c(=O)n(-c2ccccc2)n1-c1ccccc1	-6	-7	32*	-1	9	0	-19
CC(=O)Nc1nc2cc3c(cc2s1)OCO3	-34	6	-4	0	5	3	nt
COc1ccc(Cn2ccc3ccc(-c4ccc5ccn(Cc6ccc(C#N)cc6)c5c4)cc32)cc1	nt	nt	3	nt	5	nt	nt
COc1ccc(-n2c(SCc3ccc([N+](=O)[O-])cc3)nnc2-c2ccco2)cc1	nt	nt	-1	nt	-3	nt	nt
O=C(O)CN1C(=O)/C(=C\c2cc(Br)ccc2OCc2ccc(Cl)cc2)SC1=S	-22	30	14	11	1	-4	nt
CCOc1ccc(NC(=O)N(CCN2CCOCC2)Cc2ccc3c(c2)CCCN3CC)cc1	-7	0	41*	0	1	2	-17
S=c1[nH]nc(C2CCCCC2)n1/N=C/C=C/c1ccccc1	4	1	32*	1	2	-11	8
COc1cccc(Nc2nc(-c3ccccc3O)nc3ccccc23)c1	-14	-6	-16	1	0	-4	nt
CN(C)S(=O)(=O)c1ccc2nc(NC(=O)c3cccnc3)sc2c1	-39	-2	-6	-1	1	3	nt
Cc1[nH][nH]c(=O)c1C(c1c(C)[nH][nH]c1=O)c1cn(Cc2ccc(Cl)c(Cl)c2)c2ccccc12	-13	3	56*	1	-10	18	9
Cc1cccc(NC(=O)C2CCN(C(=O)NCc3ccccc3)CC2)c1C	-7	-3	5	0	0	-7	nt
COc1ccc(S[C@]2(C(=O)N3CCOCC3)CC(=O)N[C@@H]2c2ccc(OC)cc2)cc1	nt	nt	-9	nt	-3	nt	nt
Cc1ccc(S(=O)(=O)N2CCCCC2)cc1NC(=O)CSCC(=O)O	7	-5	6	1	-2	-4	nt
Cc1nnc(N/N=C\c2ccc(-c3cccc(C(=O)O)c3)o2)n1N	-24	1	73*	-2	3	-9	-25
SMILES	PrP UTR inh	Yp Topo-I inh	CCHF vOTU inh-1	PfHsp40 rescue	PrPC surface inh	BJeLR lethal	CCHF vOTU inh-2
CC(=O)c1cccc(S(=O)(=O)N(Cc2cc3cc4c(cc3[nH]c2=O)OCCO4)CC2CCCO2)c1 (stereo not given)	-14	5	4	0	2	-4	nt
CC(=O)NNC(=S)NC(=O)c1ccc(C)cc1	-15	11	-20	-1	2	-6	nt
CCc1nnc(N/N=C/c2ccccc2F)n1N	-1	-2	77*	0	-6	-1	-4
NS(=O)(=O)c1ccc(NC(=O)CSc2nnc(-c3cccs3)o2)cc1	nt	nt	-3	nt	-6	nt	nt
CCc1ccc([C@@H]2C[C@H]3[C@@H](CN2S(=O)(=O)c2ccc(C)cc2)C(=O)C[C@@H](c2ccc(C)cc2)N3S(=O)(=O)c2ccc(C)cc2)cc1	nt	9	34*	nt	-1	nt	-20
Cc1cccc(NC(=O)C2CCCN2S(=O)(=O)c2cccnc2)c1C (stereo not given)	nt	nt	-3	nt	4	nt	nt
O=[N+]([O-])c1cc2ccccc2c(O)c1O	nt	-8	83*	nt	-9	nt	-20
O=C(CC1S/C(=N/N=C/c2ccco2)NC1=O)Nc1cccc(Cl)c1Cl (stereo not given)	-6	1	33*	0	4	0	-7
Brc1cc2c(cc1C1Nc3ccccc3C3C=CCC31)OCO2 (stereo not given)	-18	2	-5	-1	8	-2	nt
O=C1C=C(Nc2ccc(F)cc2)c2ccccc2C1=O	-8	2	22	-2	1	nt	nt
O=C(COC(=O)c1cc2ccccc2cc1O)Nc1ccccc1F	-40	5	31*	-1	-1	nt	-24
COCCNC(=O)C1CC(=O)N(c2ccc(F)c(Cl)c2)C1 (stereo not given)	-18	7	1	0	-5	4	nt
COc1ccc(C(=O)CSc2nnc(-c3cccnc3)n2-c2ccc(C)cc2)cc1	nt	nt	-2	nt	1	nt	nt
O=C1C(Nc2cccc(O)c2)=C(N2CCCCC2)C(=O)c2ccccc21	-18	-11	89*	1	-21	2	92*
Cc1cc(SC(C)C(=O)NCC(=O)Nc2ccc(F)c(F)c2F)nc2ccccc12 (stereo not given)	-7	1	-9	13	9	2	nt
